The values that follow come from the supplement of paper PMC6089552.

In this test the test system is A673/TR/shEF. The experiment in a line: cell viability (LOESS-normalised, relative to median of negative controls) (log2 ratio); higher = more viable cells (less compound effect), active = hit call of the paper (over 3 MAD below the median). The settings on record: treatment time: 72 h. In a few lines: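 For three days, A673/TR/shEF Ewing sarcoma cells in 384-well plates (1,500 per well) were treated with library compounds at two or more concentrations or with DMSO controls, after doxycycline had been added or withheld 24 h beforehand to induce EWS-FLI1 shRNA knockdown. Viability was read by CellTiter-Glo luminescence on an Envision reader. The data were LOESS-corrected per plate, divided by the median of negative controls and log2-transformed.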

The mark [1] stands for this setting: 0.25 µM, library screen: screen2, EWS-FLI1 expression: high (no doxycycline).
[2] abbreviates: 0.25 µM, library screen: screen2, EWS-FLI1 expression: low (doxycycline-induced shRNA knockdown).
The mark [3] stands for this setting: 2.5 µM, library screen: screen2, EWS-FLI1 expression: high (no doxycycline).
The mark [4] stands for this setting: 2.5 µM, library screen: screen2, EWS-FLI1 expression: low (doxycycline-induced shRNA knockdown).
Setting [5] is: 0.25 µM, library screen: screen1, EWS-FLI1 expression: high (no doxycycline).
Setting [6] is: 0.25 µM, library screen: screen1, EWS-FLI1 expression: low (doxycycline-induced shRNA knockdown).
The mark [7] stands for this setting: 2.5 µM, library screen: screen1, EWS-FLI1 expression: high (no doxycycline).
[8] abbreviates: 2.5 µM, library screen: screen1, EWS-FLI1 expression: low (doxycycline-induced shRNA knockdown).
Setting [9] is: 0.103 µM, library screen: screen3, EWS-FLI1 expression: high (no doxycycline).
[10] abbreviates: 0.103 µM, library screen: screen3, EWS-FLI1 expression: low (doxycycline-induced shRNA knockdown).
Where [11] appears, read: 0.308 µM, library screen: screen3, EWS-FLI1 expression: high (no doxycycline).
The mark [12] stands for this setting: 0.308 µM, library screen: screen3, EWS-FLI1 expression: low (doxycycline-induced shRNA knockdown).
The mark [13] stands for this setting: 0.926 µM, library screen: screen3, EWS-FLI1 expression: high (no doxycycline).
Setting [14] is: 0.926 µM, library screen: screen3, EWS-FLI1 expression: low (doxycycline-induced shRNA knockdown).
[15] abbreviates: 2.8 µM, library screen: screen3, EWS-FLI1 expression: high (no doxycycline).
The mark [16] stands for this setting: 2.8 µM, library screen: screen3, EWS-FLI1 expression: low (doxycycline-induced shRNA knockdown).
[17] abbreviates: 8.3 µM, library screen: screen3, EWS-FLI1 expression: high (no doxycycline).
[18] abbreviates: 8.3 µM, library screen: screen3, EWS-FLI1 expression: low (doxycycline-induced shRNA knockdown).
The mark [19] stands for this setting: 25 µM, library screen: screen3, EWS-FLI1 expression: high (no doxycycline).
Where [20] appears, read: 25 µM, library screen: screen3, EWS-FLI1 expression: low (doxycycline-induced shRNA knockdown).

Screen size: about 3,200 compounds; about 300 (9.4%) showed activity. Only a selection was taken, and actives are over-represented in it overall. Values without a mark were called inactive.

Regarding `Cc1ccccc1N1CCN(S(=O)(=O)C[C@]23CCC(CC2NC(=O)[C@@H](N)CCS(C)(=O)=O)C3(C)C)CC1` (stereo partly specified), the “cell viability (log2)” value under setting [1] was 0.163, the “cell viability (log2)” value under setting [2] is 0.172, the “cell viability (log2)” value under setting [3] is 0.18 and the “cell viability (log2)” value under setting [4] is 0.0913.

In the case of `CC(C)=CCCC1(C)C=Cc2c(O)c3c(c(CC=C(C)C)c2O1)OC12C(=CCCC1C(C)(C)OC2(CC=C(C)C(=O)O)C(=O)O)C3=O` (stereo unspecified), the “cell viability (log2)” value under setting [5] is 0.0468, the “cell viability (log2)” value under setting [6] was -0.0618, the “cell viability (log2)” value under setting [7] was 0.121 and the “cell viability (log2)” value under setting [8] is 0.0265.

Regarding `CN(C)C(=O)/N=N/C(=O)N(C)C`, the “cell viability (log2)” value is 0.0755 under setting [1], 0.0201 under setting [2], 0.21 under setting [3] and 0.117 under setting [4].

`COc1ccc(Cl)cc1C(=O)NCCc1ccc(S(=O)(=O)NC(=O)NC2CCCCC2)cc1`: the “cell viability (log2)” value is 0.115 under setting [9]; 0.0621 under setting [10]; 0.0607 under setting [5]; 0.0399 under setting [6]; 0.171 under setting [1]; 0.0382 under setting [2]. The “cell viability (log2)” value by setting is: under setting [11], 0.175; under setting [12], 0.0954; under setting [13], 0.104; under setting [14], 0.103; under setting [7], 0.0749; under setting [8], 0.0806. The “cell viability (log2)” value by setting is: under setting [3], 0.0699; under setting [4], 0.0189; under setting [15], 0.125; under setting [16], 0.0778; under setting [17], 0.113; under setting [18], 0.0685. Also, the “cell viability (log2)” value is 0.0907 under setting [19] and 0.0579 under setting [20].

With `Cc1cnc(C(=O)NCCc2ccc(S(=O)(=O)NC(=O)NC3CCCCC3)cc2)cn1`, the “cell viability (log2)” value under setting [9] was 0.103; the “cell viability (log2)” value under setting [10] was 0.0573; the “cell viability (log2)” value under setting [1] is 0.139; the “cell viability (log2)” value under setting [2] is -0.00978; the “cell viability (log2)” value under setting [11] is 0.195; the “cell viability (log2)” value under setting [12] is 0.0857. Besides, the “cell viability (log2)” value reads like this: under setting [13], 0.143; under setting [14], 0.063; under setting [3], 0.155; under setting [4], 0.035; under setting [15], 0.0953; under setting [16], 0.0849. Also, the “cell viability (log2)” value by setting is: under setting [17], 0.13; under setting [18], 0.0833; under setting [19], 0.172; under setting [20], 0.135.

Take `CCC1=C(C)CN(C(=O)NCCc2ccc(S(=O)(=O)NC(=O)NC3CCC(C)CC3)cc2)C1=O` (stereo unspecified): the “cell viability (log2)” value under setting [9] was 0.065; the “cell viability (log2)” value under setting [10] was 0.0619; the “cell viability (log2)” value under setting [11] was -0.018; the “cell viability (log2)” value under setting [12] was 0.0454; the “cell viability (log2)” value under setting [13] is -0.0554; the “cell viability (log2)” value under setting [14] was -0.00949. The “cell viability (log2)” value under setting [15] is 0.0264; the “cell viability (log2)” value under setting [16] is -0.0201; the “cell viability (log2)” value under setting [17] was -0.0146; the “cell viability (log2)” value under setting [18] was -0.0784; the “cell viability (log2)” value under setting [19] is -0.481 (active); the “cell viability (log2)” value under setting [20] was -0.408 (active).

For `CC1(C)[C@@H](O[C@@H]2O[C@H](C(=O)O)[C@@H](O)[C@H](O)[C@H]2O[C@@H]2O[C@H](C(=O)O)[C@@H](O)[C@H](O)[C@H]2O)CC[C@]2(C)[C@H]3C(=O)C=C4[C@@H]5C[C@@](C)(C(=O)O)CC[C@]5(C)CC[C@@]4(C)[C@]3(C)CC[C@@H]12`, the “cell viability (log2)” value under setting [5] was 0.061, the “cell viability (log2)” value under setting [6] was 0.0758, the “cell viability (log2)” value under setting [7] was 0.126 and the “cell viability (log2)” value under setting [8] is 0.123.

`NC[C@@H]1O[C@H](O[C@@H]2[C@@H](CO)OC(O[C@H]3C(O[C@H]4O[C@H](CO)[C@@H](O)[C@H](O)[C@H]4N)[C@@H](N)C[C@@H](N)[C@@H]3O)[C@@H]2O)[C@H](N)[C@@H](O)[C@@H]1O` (stereo partly specified): the “cell viability (log2)” value is 0.0774 under setting [5]; 0.116 under setting [6]; 0.171 under setting [1]; 0.0601 under setting [2]; 0.0937 under setting [7]; 0.0802 under setting [8]. The “cell viability (log2)” value under setting [3] was 0.19 and the “cell viability (log2)” value under setting [4] is 0.0499.

For `COc1ccc(OC)c(CN2CCN(Cc3ccc(F)cc3)CC2)c1`, the “cell viability (log2)” value under setting [5] is 0.102, the “cell viability (log2)” value under setting [6] is 0.0528, the “cell viability (log2)” value under setting [7] is 0.106 and the “cell viability (log2)” value under setting [8] is -0.00941.

With `CN1CCN(CCOc2cc(OC3CCOCC3)c3c(Nc4c(Cl)ccc5c4OCO5)ncnc3c2)CC1`, the “cell viability (log2)” value was 0.0216 under setting [9]; 0.122 under setting [10]; -0.0387 under setting [11]; 0.0239 under setting [12]; -0.075 under setting [13]; 0.0267 under setting [14]. The “cell viability (log2)” value reads like this: under setting [15], -0.153; under setting [16], -0.0864; under setting [17], -0.339 (active); under setting [18], -0.15 (active); under setting [19], -0.476 (active); under setting [20], -0.808 (active).

Consider `C[C@@H]1O[C@H](OC[C@H]2O[C@@H](Oc3c(-c4ccc(O)c(O)c4)oc4cc(O)cc(O)c4c3=O)[C@H](O)[C@@H](O)[C@@H]2O)[C@H](O)[C@H](O)[C@H]1O`, for which the “cell viability (log2)” value under setting [5] was -0.0111, the “cell viability (log2)” value under setting [6] is 0.0513, the “cell viability (log2)” value under setting [7] was 0.125 and the “cell viability (log2)” value under setting [8] was 0.094.

Consider `C[C@H](CCC(=O)O)[C@H]1CC[C@H]2[C@@H]3C(O)CC4=CC(=O)CC[C@]4(C)[C@H]3CC[C@]12C` (stereo partly specified), for which the “cell viability (log2)” value reads like this: under setting [5], 0.0418; under setting [6], -0.00533; under setting [7], 0.162; under setting [8], -0.0526.
